LASV entry inh – Lassa virus entry inhibition; Potency, µM (top dose mostly 37.9 µM), for inactives: at the top dose activity change, negative = inhibition, most hits filed as inhibitors; hit rate 1.2% among 300,000; Lassa virus pseudotype entry inhibition, cell reporter; calls by dose curve; tested in HEK293 cells; also: potency is read from the fitted curve at half-maximal effect; nearly all actives have a fitted effect of over 50% in size
HCV inh – HCV inhibition. Huh7.5.1 HCVcc-Cre infection, luciferase reporter, 44 h. Potency, µM (doses to about 41.8 µM), for the others: top-dose activity change, negative = inhibition, most hits filed as inhibitors. hit rate 3.4% among 340,000. AID 651820; active = well fitted inhibition curve with a large enough effect; inconclusive = small, poorly fitted or top-dose-only effect, or another doubt; inactive = no such curve, though single readings can be large or run the other way; also: potency is read from the fitted curve at half-maximal effect
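1,000 cells/well; 4 h culture; + compound; + HCVcc-Cre (~0.5 moi); 44 h; luciferase substrate, RT 15 min; read 15 sec.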
Marburg entry inh – blocks Marburg virus binding to or entry into cells. Marburg virus pseudotyped entry inhibition, cell reporter. Potency, µM (doses to about 37.8 µM), for the others: at the highest dose activity change, negative = inhibition, actives largely listed as inhibitors. hit rate 1.8% among 300,000; calls by dose curve; tested in HEK293 cells; also: potency is read from the fitted curve at half-maximal effect
HCMV inh – blocks human cytomegalovirus replication | HFF cells, HCMV-luciferase reporter, 72 h; active compounds read low | hit rate 4.5% among 410,000 | AID 1259415 | activity change, negative = inhibition, % at 57.5 µM; in the data active = activity change below about -60%; inconclusive = no clear call, values can overlap the other calls; inactive = above about -39%
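Steps: HFFs plated, 16 h 37C; compounds added; HCMV-luciferase added to MOI 1 PFU/cell; 72 h 37C; OneGlo reagent, 5 min room temperature; luminescence read, normalized to controls.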
FMDV inh – foot and mouth disease virus antiviral activity | FMDV antiviral cell-based qHTS | Potency, µM (titrated, usually from 57.9 µM), for the others: at the highest dose activity change, negative = inhibition, usual class: inhibitors | hit rate 1.2% among 410,000; calls by dose curve; tested in HEK293T cells; also: read-out not given here; potency is read from the fitted curve at half-maximal effect; nearly all actives have a fitted effect of over 45% in size
Numbers without * were called inactive; ? = inconclusive; · = no result given; ! = not confirmed by another sample; [ ] = another dose, or the depositor's remark. An excerpt weighted towards active compounds, which were near 7.9% of everything screened. % is scaled to controls: 0 for no effect and ±100 for the full control effect.

SMILES	LASV entry inh	HCV inh	Marburg entry inh	HCMV inh	FMDV inh
CC(=O)c1ccc(-c2ccc3c4c(ccc3c2)OC(CNC(=O)C(C)N2CCOCC2)C4)s1 (stereo not given)	·	·	·	·	2%
COc1cc2c(cc1NC(=O)COC(=O)C1CC(=O)N(Cc3ccco3)C1)oc1ccccc12 (stereo not given)	20%	4.5µM*	-3%	203	49%
CCN(CC)CCNC(=O)c1cc2c(-c3ccc(Cl)cc3)nn(C)c2s1	·	?	·	-33	-37%
CCOCN(C(=O)Cn1c(C)nc2ccccc21)c1c(C)cccc1CC	-23%[46.1 µM]	·	-8%[46.1 µM]	9	-14%
CC(=C\c1ccco1)/C=C(\C#N)C(=O)NCCc1c[nH]c2ccccc12	-3%	?	?	-73*	-22%
CCOc1ccc(-c2cc(C(=O)N3CCN(c4ccccn4)CC3)c3ccccc3n2)cc1	?	7.1µM*!	?	38	57%
O=C1C2=C(C(=O)c3ccccc31)[C@H]1O[C@](c3ccsc3)(Cc3ccccc31)O2	·	·	-8%[14.2 µM]	·	·
CCOC(=O)N1CCC(NC(=O)CS(=O)(=O)Cc2nc(-c3ccc(OC)cc3)oc2C)CC1	·	-18%	·	-16	-17%
CC(=O)c1ccc(N2CCN(C(=O)CNC(=O)c3ccc(Br)o3)CC2)cc1	·	·	·	4	0%
CCOc1ccc(S(=O)(=O)Nc2ccc(C(=O)N(CC)CC(=O)NCc3cccs3)cc2)cc1	·	·	·	-72*	-13%
COc1ccc(CCCC(=O)N/N=C/c2cccc(OC)c2O)cc1C	?	?	?	-99*	-20%
CCOc1ccc(CCNC(=O)c2nn(-c3ccc(OC)cc3)c(=O)c3c2c2ccccc2n3C)cc1OCC	0%[46.1 µM]	·	6%[46.1 µM]	16	-23%
Cc1ccc(NC(=O)CSc2nc3c(cc2C#N)C(=O)CCC3)cc1S(=O)(=O)N(C)C	0%	?	-29%	-69*	?
Cc1cccc(Nc2nnc(-c3ccc(C)c(S(=O)(=O)N4CCN(C)CC4)c3)c3ccccc23)c1	?	·	?	-69*	-9%
CC(C)CCNC(=O)Cn1c2c(c(-c3ccccc3Cl)cc1=O)CCC2	·	-24%	·	-80*	-21%
CCC1(C2CCN(Cc3cc4ccccc4o3)CC2)NC(=O)N(CC2COc3ccccc3O2)C1=O (stereo not given)	·	·	·	·	-25%
CCNC(=S)N/N=C/c1ccc(C#N)cc1	?	?	?	-62*	-10%
Nc1c(S(=O)(=O)c2ccccc2)c2nc3ccccc3nc2n1C1CC1	6%	20%	2%[46.1 µM]	·	37%
CCn1nc(C)c(CN2CCCCC2C(=O)Nc2ccc(Oc3cccnc3)cc2)c1C (stereo not given)	4%	11µM*	-29%	·	?
Nc1c(S(=O)(=O)c2cccs2)c2nc3ccccc3nc2n1CCc1ccccc1	·	·	1%	·	·
CN1Cc2c(N3CCOCC3)nc3sc(C#N)c(N)c3c2CC1(C)C	?	-8%	-10%[46.1 µM]	32	-22%
O=C(Nc1ccc2c(c1)OCCO2)c1cc(-c2ccccn2)nc2ccc(Br)cc12	10%	-29%	16%[46.1 µM]	-94*	-19%
CN(NS(=O)(=O)c1ccc(Br)cc1)c1nc(C(F)(F)F)nc2ccccc12	?	-15%	?	-64*	-28%
O=C1/C(=C/c2cccc(Br)c2)SC(=S)N1CCC(=O)N(CCO)c1ccccc1	·	-17%	·	-104*	-3%
COc1cc(-c2cc(C(=O)N3CCN(c4ccccn4)CC3)c3ccccc3n2)cc(OC)c1OC	-24%	13µM*	?	40	?
SMILES	LASV entry inh	HCV inh	Marburg entry inh	HCMV inh	FMDV inh
O=S(=O)(c1cccs1)N1CCN(c2ccc(Cl)cc2)CC1	-12%[46.1 µM]	-6%	6%[46.1 µM]	-35	-6%
CCOC(=O)C(=Cc1ccc(Br)cc1)C(=O)OCC	?	?	?	-100*	22µM*
COc1ccc(OC)c(-c2ccnc(-n3ncc(C(=O)N4CCN(CCO)CC4)c3C3CC3)n2)c1	·	·	·	·	-8%
Cc1c(C(=O)N(C)C)sc2nc(-c3ccccn3)[nH]c(=O)c12	19%	-12%	12%	47	23%
Cc1sc2ncnc(N/N=C/c3ccccc3O)c2c1C	10µM*	?	3.2µM*	-101*	30%
O=C(CCN1CCOCC1)Nc1c(-c2ccccc2)c2cc(Br)ccc2[nH]c1=O	6%	5%	-1%	23	7%
CCOc1ccc(-c2ccc(SCC(=O)Nc3nnc(CC)s3)nn2)cc1	·	?	?	17	24%
CC(OC(=O)c1ccccc1NS(=O)(=O)c1cccc(N)c1)C(=O)N(C)Cc1ccccc1 (stereo not given)	?	?	?	-72*	7%
CC(CS(=O)(=O)c1ccccc1[N+](=O)[O-])N1CCOCC1 (stereo not given)	8%	32%	4%	-81*	-18%
Cc1ccc(-c2csc3ncnc(N4CCN(Cc5ccccc5)CC4)c23)cc1	·	?	·	-9	?
Cc1cc(NC(=O)CSc2nc(C3CCCCC3)nc3ccccc23)no1	-15%	-9%	-21%	-76*	?
CCN(CC)S(=O)(=O)c1ccc(NN=C(C#N)C#N)cc1	?	?	?	?	10µM*
CC(C)CSc1ccccc1NC(=O)c1sc2nc(-c3ccncc3)ccc2c1N	-6%[46.1 µM]	·	0%[46.1 µM]	-24	-7%
COc1ccc(N2CCN(S(=O)(=O)c3ccc4c(c3)CC(C)N4C(=O)C3CC3)CC2)cc1 (stereo not given)	-2%[46.1 µM]	?	12%[46.1 µM]	?	-22%
O=C(CCn1c(=O)c2cccn2c2cccnc21)NCc1ccc(F)cc1	8%[46.1 µM]	·	·	-37	3%
COc1ccc(-c2noc(-c3ccc(N4CCN(C)CC4)c([N+](=O)[O-])c3)n2)cc1	22%[46.1 µM]	·	-1%[46.1 µM]	19	50%
COc1cc(C)c(Br)cc1S(=O)(=O)NCc1ccncc1	?	?	?	-76*	23%
CCCCCn1c(=O)[nH]c2cc(C(=O)NCCN3CCCCC3C)ccc2c1=O (stereo not given)	?	?	3%[46.1 µM]	·	-7%
Cc1ccc(NC(=O)C2CC(=O)N(Cc3ccccc3)C2)nc1 (stereo not given)	9%	-13%	2%	34	0%
O=S(Cc1ccc(Br)cc1)Cc1nnc(SCc2ccc(Br)cc2)n1-c1ccccc1 (stereo not given)	?	5µM*	?	-80*	16µM*
CCC(Nc1ccc(-c2nc(-c3ccccn3)no2)cc1[N+](=O)[O-])c1ccccc1 (stereo not given)	-1%[46.1 µM]	·	8%[46.1 µM]	43	0%
O=C(NC1CCCC1)c1cn(C2CCCN(Cc3ccc4c(c3)OCCO4)C2)nn1 (stereo not given)	·	·	·	·	7%
N=c1c2c(n(Cc3ccc(Cl)cc3)c3c1CCC3)CCC2	?	?	?	-102*	?
CO[C@H]1[C@H](NC(=O)c2ccsc2)c2ccccc2C12CCN(Cc1c(O)ccc3ccccc13)CC2	·	·	·	·	13%
COc1cc2[nH]c(=O)n(CCCCCC(=O)N3CCN(c4ccc(Cl)cc4)CC3)c(=O)c2cc1OC	7%[46.1 µM]	·	-10%[46.1 µM]	-13	18µM*
O=C(OCCOc1cccc(Cl)c1)c1ccc(F)c(S(=O)(=O)N2CCOCC2)c1	·	?	·	5	-26%
Fc1ccc(NC(=S)Nc2cccc3cnccc23)cc1	·	-26%	-17%[46.1 µM]	-32	-10%
